Assay results taken from PubChem BioAssay (NCI).
The panel holds about 83,000 compounds, 20% with a hit somewhere; the sample as a whole holds those more often.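 Cells were grown in 96-well plates and exposed to the test compound at a single concentration for 48 hours; results are reported as percent growth, with values below 10 considered active.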 Calls of active or inactive are those of the source.

Assays:
Experiment in all cases: NCI-60 one-dose screen, 48 h (100 = growth as untreated, 0 = no growth, -100 = all killed)
Details in all cases: 10 µM
DU-145 prostate = system: DU-145 prostate
K-562 leukemia = system: K-562 leukemia
MALME-3M melanoma = system: MALME-3M melanoma
RXF 393 renal = system: RXF 393 renal
SF-268 CNS = system: SF-268 CNS
SF-295 CNS = system: SF-295 CNS
SF-539 CNS = system: SF-539 CNS
UACC-257 melanoma = system: UACC-257 melanoma
M14 melanoma = system: M14 melanoma
MDA-MB-231 breast = system: MDA-MB-231 breast

Measured: growth

CCOC(=O)c1cc(/C=C/c2ccc(Cl)cc2Cl)on1
inactive: DU-145 prostate 30.6% | MALME-3M melanoma 69.6% | SF-268 CNS 89.1% | SF-295 CNS 17.6% | UACC-257 melanoma 105% | M14 melanoma 56%
active: K-562 leukemia 5.36% | RXF 393 renal -37.3% | SF-539 CNS -48.5%

CC(C)=C(NC(=O)c1ccccc1)C(=O)O
inactive: DU-145 prostate 106% | K-562 leukemia 102% | MALME-3M melanoma 99% | RXF 393 renal 103% | SF-268 CNS 96.1% | SF-295 CNS 116% | SF-539 CNS 110% | UACC-257 melanoma 97.5% | M14 melanoma 108%

CC(=O)Cc1cc(-c2cc(CC(C)=O)[nH]n2)n[nH]1
inactive: DU-145 prostate 107% | K-562 leukemia 99.5% | MALME-3M melanoma 94.6% | RXF 393 renal 103% | SF-268 CNS 98.5% | SF-295 CNS 94.7% | SF-539 CNS 98% | UACC-257 melanoma 93% | M14 melanoma 99.5%

O=C(O)c1ccccc1NCc1ccco1
inactive: DU-145 prostate 118% | K-562 leukemia 104% | MALME-3M melanoma 108% | MDA-MB-231 breast 104% | SF-268 CNS 111% | SF-295 CNS 114% | SF-539 CNS 103% | UACC-257 melanoma 143% | M14 melanoma 102%

O=C(Cc1nc2ccc([N+](=O)[O-])cc2nc1CC(=O)c1ccccc1)c1ccccc1
inactive: DU-145 prostate 50.6% | K-562 leukemia 43.8% | MALME-3M melanoma 46.8% | RXF 393 renal 89.1% | SF-268 CNS 73.9% | SF-295 CNS 53% | SF-539 CNS 18.3% | UACC-257 melanoma 86.9% | M14 melanoma 48.4%

O=C(O)c1ccc(S(=O)(=O)O)cc1
inactive: DU-145 prostate 133% | K-562 leukemia 114% | MALME-3M melanoma 97.2% | MDA-MB-231 breast 107% | SF-268 CNS 123% | SF-295 CNS 107% | SF-539 CNS 97.9% | M14 melanoma 117%

COc1ccc(C2OC(N)=C(O)C2=O)cc1OC (centres undefined)
inactive: DU-145 prostate 109% | K-562 leukemia 94.6% | MALME-3M melanoma 95.5% | RXF 393 renal 110% | SF-268 CNS 101% | SF-295 CNS 99.9% | SF-539 CNS 90.9% | UACC-257 melanoma 106% | M14 melanoma 111%

CC(=O)c1ccc(N=C(C#N)C2=C(O)c3ccccc3C2=O)cc1
inactive: DU-145 prostate 113% | K-562 leukemia 85.5% | MALME-3M melanoma 114% | MDA-MB-231 breast 106% | SF-268 CNS 101% | SF-295 CNS 102% | SF-539 CNS 107% | UACC-257 melanoma 94.2% | M14 melanoma 105%

c1c(-c2cc(C3CC3)[nH]n2)n[nH]c1C1CC1
inactive: DU-145 prostate 111% | K-562 leukemia 70.9% | MALME-3M melanoma 92.2% | RXF 393 renal 108% | SF-268 CNS 107% | SF-295 CNS 98% | SF-539 CNS 101% | UACC-257 melanoma 90.8% | M14 melanoma 98.9%

COC(=O)C(C)Oc1ccc(OC#N)cc1 (centres undefined)
inactive: DU-145 prostate 105% | K-562 leukemia 94.1% | MALME-3M melanoma 93.1% | RXF 393 renal 101% | SF-268 CNS 98.9% | SF-295 CNS 96.3% | SF-539 CNS 94.6% | UACC-257 melanoma 104% | M14 melanoma 101%

OC1CCCc2ccccc21 (centres undefined)
inactive: DU-145 prostate 114% | K-562 leukemia 97.9% | MALME-3M melanoma 78.8% | MDA-MB-231 breast 117% | SF-268 CNS 116% | SF-295 CNS 93.2% | SF-539 CNS 96.4% | M14 melanoma 113%

O=C1OC[C@H]2[C@H](c3ccc(O)c(O)c3)c3cc(O)c(O)cc3C[C@H]12
inactive: DU-145 prostate 108% | K-562 leukemia 180% | MALME-3M melanoma 140% | MDA-MB-231 breast 129% | SF-268 CNS 116% | SF-295 CNS 124% | SF-539 CNS 122% | UACC-257 melanoma 147% | M14 melanoma 120%

O=C1NC(=O)C2C(=O)NC(=O)C1C21CCc2ccccc21 (centres undefined)
inactive: DU-145 prostate 115% | K-562 leukemia 98.2% | MALME-3M melanoma 102% | RXF 393 renal 99.3% | SF-268 CNS 111% | SF-295 CNS 102% | SF-539 CNS 93.7% | UACC-257 melanoma 107% | M14 melanoma 103%

Cc1cc2nc(CC(=O)c3ccccc3)c(=O)[nH]c2cc1C
inactive: DU-145 prostate 112% | K-562 leukemia 90.1% | MALME-3M melanoma 101% | RXF 393 renal 101% | SF-268 CNS 108% | SF-295 CNS 89.8% | SF-539 CNS 95.6% | UACC-257 melanoma 106% | M14 melanoma 87.2%

CCc1nn(Cc2ccccc2)c2nc(C)c(CCc3ccccc3)c(Cl)c12
inactive: DU-145 prostate 102% | K-562 leukemia 61.1% | MALME-3M melanoma 75.5% | MDA-MB-231 breast 99.7% | SF-268 CNS 106% | SF-295 CNS 85.1% | SF-539 CNS 86.7% | M14 melanoma 100%

O=C1C=CC2=C3c4cc(O)c(O)cc4CC3(O)COC2=C1O (centres undefined)
inactive: DU-145 prostate 119% | K-562 leukemia 108% | MALME-3M melanoma 124% | MDA-MB-231 breast 99.1% | SF-268 CNS 107% | SF-295 CNS 107% | SF-539 CNS 90% | M14 melanoma 102%

c1ccc(Cc2ccccc2)cc1
inactive: DU-145 prostate 103% | K-562 leukemia 119% | MALME-3M melanoma 96% | MDA-MB-231 breast 105% | SF-268 CNS 107% | SF-295 CNS 110% | SF-539 CNS 93.5% | M14 melanoma 112%

O=[N+]([O-])c1ccc(-c2noc(-c3cccs3)n2)cc1
inactive: DU-145 prostate 89.3% | K-562 leukemia 93.7% | MALME-3M melanoma 91.7% | RXF 393 renal 92% | SF-268 CNS 101% | SF-295 CNS 72.9% | SF-539 CNS 81.3% | UACC-257 melanoma 100% | M14 melanoma 91.7%

CS(=O)CC1=NC(=N)N=C1CS(C)=O (centres undefined)
inactive: DU-145 prostate 111% | K-562 leukemia 99.4% | MALME-3M melanoma 98% | RXF 393 renal 107% | SF-268 CNS 106% | SF-295 CNS 98.1% | SF-539 CNS 99.5% | UACC-257 melanoma 86.6% | M14 melanoma 105%

COc1ccc2c(c1)CCc1c-2n[nH]c1-c1[nH]nc2c1CCc1cc(OC)ccc1-2
inactive: DU-145 prostate 86.2% | K-562 leukemia 20.8% | MALME-3M melanoma 46.6% | RXF 393 renal 54.3% | SF-268 CNS 86.2% | SF-295 CNS 29.6% | SF-539 CNS 31.8% | UACC-257 melanoma 82.5% | M14 melanoma 36.1%

COC(=O)c1[nH]c(=O)c(C#N)c(C(=O)OC)c1C(=O)c1ccccc1
inactive: DU-145 prostate 104% | K-562 leukemia 102% | MALME-3M melanoma 96.8% | RXF 393 renal 122% | SF-268 CNS 99.4% | SF-295 CNS 96.2% | SF-539 CNS 97.1% | UACC-257 melanoma 86.1% | M14 melanoma 107%

O=C(N/N=C\c1cc(Br)cc(Br)c1O)N/N=C/c1cc(Br)cc(Br)c1O
inactive: DU-145 prostate 75.2% | K-562 leukemia 22.9% | MALME-3M melanoma 70.2% | MDA-MB-231 breast 72% | SF-268 CNS 51.1% | SF-539 CNS 35.5% | M14 melanoma 55.2%
active: SF-295 CNS 6.45%

c1csc(-c2cc(-c3cc(-c4cccs4)[nH]n3)n[nH]2)c1
inactive: DU-145 prostate 106% | K-562 leukemia 84.7% | MALME-3M melanoma 88.3% | RXF 393 renal 112% | SF-268 CNS 107% | SF-295 CNS 96.8% | SF-539 CNS 93.8% | UACC-257 melanoma 109% | M14 melanoma 96.9%

CC1(O)OC(COc2ccc(Cl)cc2)COC1O (centres undefined)
inactive: DU-145 prostate 108% | K-562 leukemia 104% | MALME-3M melanoma 99.2% | RXF 393 renal 107% | SF-268 CNS 104% | SF-295 CNS 103% | SF-539 CNS 97.3% | UACC-257 melanoma 95.7%

O=C(Cc1nc2ccc([N+](=O)[O-])cc2nc1CC(=O)c1cccnc1)c1cccnc1
inactive: DU-145 prostate 76.5% | K-562 leukemia 70.7% | MALME-3M melanoma 68.5% | RXF 393 renal 20.1% | SF-268 CNS 47% | SF-295 CNS 54.5% | SF-539 CNS 30.1% | UACC-257 melanoma 78.6% | M14 melanoma 82.8%

Nc1nc2c(c(-c3nc(N)nc4c3CCc3ccccc3-4)n1)CCc1ccccc1-2
inactive: DU-145 prostate 107% | K-562 leukemia 99.2% | MALME-3M melanoma 85.3% | RXF 393 renal 115% | SF-268 CNS 103% | SF-295 CNS 99.5% | SF-539 CNS 93.1% | UACC-257 melanoma 109% | M14 melanoma 105%

CCOC(=O)c1cc(/C=C/c2cccc(Cl)c2)on1
inactive: DU-145 prostate 95.2% | K-562 leukemia 31.6% | MALME-3M melanoma 93.1% | RXF 393 renal 97.1% | SF-268 CNS 93.7% | SF-295 CNS 88.2% | SF-539 CNS 89.6% | UACC-257 melanoma 108% | M14 melanoma 78.8%

COC(=O)c1cc(-c2ccc(Cl)c(Cl)c2)[nH]c(=O)c1C#N
inactive: DU-145 prostate 108% | K-562 leukemia 108% | MALME-3M melanoma 89.1% | RXF 393 renal 109% | SF-268 CNS 102% | SF-295 CNS 96.1% | SF-539 CNS 101% | UACC-257 melanoma 98.4% | M14 melanoma 99.2%

CCCCNC(=O)C(=O)NCCCC
inactive: DU-145 prostate 103% | K-562 leukemia 108% | MALME-3M melanoma 95.4% | RXF 393 renal 107% | SF-268 CNS 97.9% | SF-295 CNS 102% | SF-539 CNS 101% | UACC-257 melanoma 105% | M14 melanoma 104%
